# Data reported in the supplement of paper PMC8728848.
# Many of the other results were omitted from the sample, so the strongest signals are more common in it than they were.
# B1: Gal 4 (Mus musculus), P56470 (protein)
# chain: MAYVPAPGYQPTYNPTLPYYQPIPGGLNVGMSVYIQGVASEHMKRFFVNFVVGQDPGSDVAFHFNPRFDGWDKVVFNTLQGGKWGSEERKRSMPFKKGAAFELVFIVLAEHYKVVVNGNPFYEYGHRLPLQMVTHLQVDGDLQLQSINFIGGQPLRPQGPPMMPPYPGPGHCHQQLNSLPTMEGPPTFNPPVPYFGRLQGGLTARRTIIIKGYVPPTGKSFAINFKVGSSGDIALHINPRMGNGTVVRNSLLNGSWGSEEKKITHNPFGPGQFFDLSIRCGLDRFKVYANGQHLFDFAHRLSAFQRVDTLEIQGDVTLSYVQI
# Legend:
# Assay in all cases: glycan array binding signal (z-score within array); higher = stronger binding
# Conditions in all cases: glycan notation: IUPAC condensed, linker removed
# [1] = molecular target: Fuc(a1-2)Gal(b1-3)GlcNAc6S
# Outline: (§1)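 Glycan array binding is given as a within-array Z-score, which can be read as non-binding when negative. The arrays, 3228 of them, came from the Consortium for Functional Glycomics database and were retained only where the protein sequence was available. Z-scores were averaged across arrays of the same protein sequence at different concentrations or buffers and across linkers.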
# [2] = molecular target: Fuc(a1-2)Gal(b1-3)[Fuc(a1-4)]GlcNAc(b1-2)Man(a1-3)[Fuc(a1-2)Gal(b1-3)[Fuc(a1-4)]GlcNAc(b1-2)Man(a1-6)]Man(b1-4)GlcNAc(b1-4)[Fuc(a1-6)]GlcNAc(b1-4)[Fuc(a1-6)]GlcNAc
# Outline: as §1
# Fuc(a1-2)Gal(b1-4)Glc = molecular target: Fuc(a1-2)Gal(b1-4)Glc
# Outline: as §1
# Fuc(a1-2)Gal(b1-4)GlcNAc = molecular target: Fuc(a1-2)Gal(b1-4)GlcNAc
# Outline: as §1
# [3] = molecular target: Fuc(a1-2)Gal(b1-4)[Fuc(a1-3)]GlcNAc
# Outline: as §1
# [4] = molecular target: Fuc(a1-2)Gal6S(b1-4)GlcNAc
# Outline: as §1
# [5] = molecular target: Fuc(a1-2)[Gal(a1-3)]Gal(b1-3)GlcNAc
# Outline: as §1
# [6] = molecular target: Fuc(a1-2)[Gal(a1-3)]Gal(b1-4)[Fuc(a1-3)]GlcNAc
# Outline: as §1
# [7] = molecular target: Fuc(a1-2)[GalNAc(a1-3)]Gal(b1-3)GlcNAc
# Outline: as §1
# [8] = molecular target: Fuc(a1-2)[GalNAc(a1-3)]Gal(b1-3)GlcNAc(b1-2)Man(a1-3)[Fuc(a1-2)[GalNAc(a1-3)]Gal(b1-3)GlcNAc(b1-2)Man(a1-6)]Man(b1-4)GlcNAc(b1-4)GlcNAc
# Outline: as §1
# [9] = molecular target: Fuc(a1-2)[GalNAc(a1-3)]Gal(b1-4)Glc
# Outline: as §1
# [10] = molecular target: Fuc(a1-2)[GalNAc(a1-3)]Gal(b1-4)GlcNAc
# Outline: as §1
# [11] = molecular target: Fuc(a1-2)[GalNAc(a1-3)]Gal(b1-4)GlcNAc(b1-2)Man
# Outline: as §1
# [12] = molecular target: Fuc(a1-2)[GalNAc(a1-3)]Gal(b1-4)GlcNAc(b1-2)Man(a1-3)[Fuc(a1-2)[GalNAc(a1-3)]Gal(b1-4)GlcNAc(b1-2)Man(a1-6)]Man(b1-4)GlcNAc(b1-4)GlcNAc
# Outline: as §1
# [13] = molecular target: Fuc(a1-2)[GalNAc(a1-3)]Gal(b1-4)GlcNAc(b1-3)Gal(b1-4)GlcNAc
# Outline: as §1
# [14] = molecular target: Fuc(a1-2)[GalNAc(a1-3)]Gal(b1-4)GlcNAc(b1-3)Gal(b1-4)GlcNAc(b1-3)Gal(b1-4)GlcNAc
# Outline: as §1
# [15] = molecular target: Fuc(a1-3)[Gal(b1-4)]GlcNAc(b1-6)GalNAc
# Outline: as §1
# [16] = molecular target: Gal(a1-3)Gal(b1-4)[Fuc(a1-3)]GlcNAc
# Outline: as §1
# [17] = molecular target: Gal(b1-3)GalNAc(a1-3)[Fuc(a1-2)]Gal(b1-4)Glc
# Outline: as §1
# [18] = molecular target: Gal(b1-3)GalNAc(a1-3)[Fuc(a1-2)]Gal(b1-4)GlcNAc
# Outline: as §1
# Gal(b1-3)GlcNAc = molecular target: Gal(b1-3)GlcNAc
# Outline: as §1
# [19] = molecular target: Gal(b1-3)GlcNAc(b1-2)Man(a1-3)[Gal(b1-3)GlcNAc(b1-2)Man(a1-6)]Man(b1-4)GlcNAc(b1-4)GlcNAc
# Outline: as §1
# [20] = molecular target: Gal(b1-3)[GlcNAc(b1-6)]GalNAc
# Outline: as §1
# [21] = molecular target: Gal(b1-3)[Neu5Ac(a2-6)]GlcNAc(b1-6)Gal(b1-4)Glc
# Outline: as §1
# [22] = molecular target: Gal(b1-4)GalNAc(a1-3)[Fuc(a1-2)]Gal(b1-4)GlcNAc
# Outline: as §1
# Gal(b1-4)GlcNAc(b1-2)Man = molecular target: Gal(b1-4)GlcNAc(b1-2)Man
# Outline: as §1
# [23] = molecular target: Gal(b1-4)GlcNAc(b1-3)Gal(b1-4)GlcNAc(b1-3)Gal(b1-4)GlcNAc
# Outline: as §1
# [24] = molecular target: Gal(b1-4)GlcNAc(b1-3)Gal(b1-4)GlcNAc(b1-3)Gal(b1-4)GlcNAc(b1-3)Gal(b1-4)GlcNAc(b1-2)[Gal(b1-4)GlcNAc(b1-3)Gal(b1-4)GlcNAc(b1-3)Gal(b1-4)GlcNAc(b1-3)Gal(b1-4)GlcNAc(b1-6)]Man(a1-6)[Gal(b1-4)GlcNAc(b1-3)Gal(b1-4)GlcNAc(b1-3)Gal(b1-4)GlcNAc(b1-3)Gal(b1-4)GlcNAc(b1-2)Man(a1-3)]Man(b1-4)GlcNAc(b1-4)[Fuc(a1-6)]GlcNAc
# Outline: as §1
# [25] = molecular target: Gal3S(b1-4)[Fuc(a1-3)]Glc6S
# Outline: as §1
binder,measurement,setting,value
B1,glycan array binding signal (z-score),[1],4.25
same,glycan array binding signal (z-score),[2],-0.312
same,glycan array binding signal (z-score),Fuc(a1-2)Gal(b1-4)Glc,-0.196
same,glycan array binding signal (z-score),Fuc(a1-2)Gal(b1-4)GlcNAc,-0.232
same,glycan array binding signal (z-score),[3],-0.234
same,glycan array binding signal (z-score),[4],-0.199
same,glycan array binding signal (z-score),[5],2.26
same,glycan array binding signal (z-score),[6],-0.266
same,glycan array binding signal (z-score),[7],4.51
same,glycan array binding signal (z-score),[8],6.91
same,glycan array binding signal (z-score),[9],5.4
same,glycan array binding signal (z-score),[10],3.27
same,glycan array binding signal (z-score),[11],4.19
same,glycan array binding signal (z-score),[12],3.77
same,glycan array binding signal (z-score),[13],4.64
same,glycan array binding signal (z-score),[14],4.02
same,glycan array binding signal (z-score),[15],-0.301
same,glycan array binding signal (z-score),[16],-0.234
same,glycan array binding signal (z-score),[17],4.95
same,glycan array binding signal (z-score),[18],3.84
same,glycan array binding signal (z-score),Gal(b1-3)GlcNAc,-0.228
same,glycan array binding signal (z-score),[19],-0.181
same,glycan array binding signal (z-score),[20],-0.234
same,glycan array binding signal (z-score),[21],-0.176
same,glycan array binding signal (z-score),[22],4.23
same,glycan array binding signal (z-score),Gal(b1-4)GlcNAc(b1-2)Man,-0.289
same,glycan array binding signal (z-score),[23],-0.171
same,glycan array binding signal (z-score),[24],-0.148
same,glycan array binding signal (z-score),[25],-0.18
